Values joined by “and” are separate entries in the source; they are usually repeats but may differ in a detail not shown here. Equal entries are not always repeated. Results filed as inconclusive are left out. A number with no mark means an inactive call. Active and inactive are the calls of the source. Calls come from the whole dose curve; as a rule, active = well fitted curve in the direction sought with a large enough effect; inconclusive = small, poorly fitted or top-dose-only effect, or another doubt; inactive = no such curve, though single readings can be large; an effect the other way counts as inactive or inconclusive.

The values below come from PubChem BioAssay (NCATS).

One experiment deals with Hek293T. The experiment is described as follows: Primary qHTS to identify gynecologic anti-cancer compounds using libraries of approved drugs and bioactive compounds (AID 1345084). Note: nearly all actives have a fitted effect of over 55% in size. The settings on record: Gynecologic cancer cell panel viability, ATPlite luminescence, 48 h, control line for the selectivity index; series mostly up to 57.5 µM. In short, it runs like this:
(§1)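 Luminescence from the ATPlite ATP-monitoring reagent indicates viable cell number; lower signal means cytotoxicity. Cells received compound 16 h after seeding and were exposed for 48 h across five concentrations.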

In a further experiment the test system is JEG-3. Described as above. The settings on record: Gynecologic cancer cell panel viability, ATPlite luminescence, 48 h; series mostly up to 57.5 µM. In short, it runs like this: as §1
For another experiment, the system named is OV90. Described as above. The following applies: Gynecologic cancer cell panel viability, ATPlite luminescence, 48 h; series mostly up to 57.5 µM. In short, it runs like this:
as §1

In another experiment the test system is PA-1. Described as above. The settings on record: Gynecologic cancer cell panel viability, ATPlite luminescence, 48 h; series mostly up to 57.5 µM. In short, it runs like this:
as §1

The subject of another experiment is SKOV3. The description is as above. The settings on record: Gynecologic cancer cell panel viability, ATPlite luminescence, 48 h; series mostly up to 57.5 µM. In short, it runs like this:
as §1
On the technique in general: In ATP-based viability assays light output follows the ATP content of the culture.

The next experiment has as its system Tov-21-G. Described as above. The following applies: Gynecologic cancer cell panel viability, ATPlite luminescence, 48 h; series mostly up to 57.5 µM. In short, it runs like this:
as §1

The next experiment deals with Tov112D. The description is as above. The settings on record: Gynecologic cancer cell panel viability, ATPlite luminescence, 48 h; series mostly up to 57.5 µM. In short, it runs like this: as §1
Experiment [1] can be described thus: Drug repurposing screens with cells derived from glioblastoma tumor samples (AID 1345199). Note: nearly all actives have a fitted effect of over 40% in size. The following applies: GBM patient neurospheres viability, ATP luminescence, 48 h. The essentials:
(§2)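 Four patient lines of CD133+ GBM neurospheres were screened at several concentrations; hits were retested in those lines plus three slower-growing GBM lines, using 48-hour treatment and ATP-based viability.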

The next experiment relates to astro. The description is as above. The settings on record: viability, ATP luminescence, 48 h; series mostly up to 45.9 µM. In short, it runs like this: as §2
Setting [2] is: at 45.9 µM (top of the series), tumour line B.
The mark [3] stands for this setting: at 45.9 µM (top of the series), tumour line D.
The mark [4] stands for this setting: at 46 µM (top of the series), tumour line A.
The mark [5] stands for this setting: at 21.2 µM (top of the series), tumour line B.
Setting [6] is: at 21.2 µM (top of the series), tumour line D.
Where [7] appears, read: at 21.3 µM (top of the series), tumour line A.
Where [8] appears, read: at 108 µM (top of the series), tumour line B.
[9] abbreviates: at 108 µM (top of the series), tumour line D.
% is set by controls: 0 for no effect and ±100 for the full control effect; potency is the fitted concentration of half-maximal effect.

On to `ClCCCN1CCN(c2cccc(Cl)c2)CC1`, for which the Potency entry in the experiment with Hek293T, with JEG-3, in the experiment with OV90, in the experiment on PA-1, in the experiment with SKOV3 and in the experiment on Tov-21-G was “inactive” throughout. Also, in the experiment with Tov112D, the Potency entry is “inactive”.

Take `CCOC(=O)C(c1c(O)c2ccccc2oc1=O)c1c(O)c2ccccc2oc1=O`: the Potency entry with Hek293T, in the experiment on JEG-3, with OV90, in the experiment with PA-1, in the experiment on SKOV3 and in the experiment on Tov-21-G was “inactive” in each case. In addition, the Potency result in the experiment on Tov112D is “inactive”.

As for `CCc1ccc(C2CCNCC2)cc1`, the Potency entry in the experiment with Hek293T, with JEG-3, in the experiment with OV90, in the experiment on PA-1, in the experiment with SKOV3 and with Tov-21-G was “inactive” in each case. Besides, the Potency result in the experiment with Tov112D was “inactive”.

For `C[C@H]1CNCCc2ccc(Cl)cc21`, the Potency entry in the experiment with Hek293T, in the experiment with JEG-3, in the experiment on OV90, in the experiment with PA-1, in the experiment on SKOV3 and in the experiment on Tov-21-G was “inactive” throughout. Further, the Potency entry in the experiment with Tov112D is “inactive”. Besides, the activity, negative = cell killing is -18.8% in experiment [1] (setting [2]) and -14.1% in [1] (setting [3]). Moreover, in experiment [1] (tumour line A), the Potency is 11.2 µM (active).

In the case of `CCN(CC)CCOC(=O)C(C)(c1ccccc1)c1ccccc1`, the Potency result in the experiment on Hek293T, in the experiment with JEG-3, in the experiment on OV90, in the experiment on PA-1, in the experiment on SKOV3 and in the experiment with Tov-21-G was “inactive” throughout. Moreover, the Potency entry with Tov112D is “inactive”. Also, the activity, negative = cell killing in experiment [1] (setting [2]) was -27.8%. The Potency in experiment [1] (tumour line A) was 10 µM (active).

Consider `COc1cc(CC#N)cc(OC)c1OC`, for which the Potency result in the experiment on Hek293T, in the experiment with JEG-3, in the experiment on OV90, in the experiment with PA-1, with SKOV3 and with Tov-21-G was “inactive” throughout. In the experiment with Tov112D, the Potency entry was “inactive”.

As to `C[C@]12CC[C@H](O)CC1=CC[C@@H]1[C@@H]2CC[C@]2(C)C(=O)CC[C@@H]12`, the Potency entry with Hek293T, in the experiment on JEG-3, in the experiment with OV90, in the experiment with PA-1, in the experiment with SKOV3 and with Tov-21-G was “inactive” throughout. The Potency result with Tov112D was “inactive”. Further, in experiment [1] (setting [2]), the activity, negative = cell killing is -4.02%. The Potency in experiment [1] (tumour line A) was 22.4 µM (active).

As for `OC(O)C(Cl)(Cl)Cl`, the Potency entry in the experiment with Hek293T, in the experiment on JEG-3, in the experiment with OV90, in the experiment on PA-1, in the experiment with SKOV3 and in the experiment with Tov-21-G was “inactive” each time. For the same compound, in the experiment on Tov112D, the Potency entry was “inactive”. Moreover, the activity, negative = cell killing in experiment [1] (setting [2]) was -7.9%; in experiment [1] (setting [3]), -0.425%; in experiment [1] (setting [4]), -19%.

For the compound `C[C@]12CC[C@H]3[C@@H](CCC4=CC(=O)CC[C@@H]43)[C@@H]1CC[C@@H]2O`, the Potency entry in the experiment with Hek293T, with JEG-3, in the experiment with OV90, with SKOV3, in the experiment with Tov-21-G and in the experiment on Tov112D was “inactive” throughout. Also, the Potency with PA-1 is 10 µM (active). For the same compound, the activity, negative = cell killing in experiment [1] (setting [2]) was 2.47% and -10.2%.

For the compound `O=C(CCCCl)c1ccc(F)cc1`, the Potency result with Hek293T, in the experiment on JEG-3, in the experiment with OV90, in the experiment on PA-1, with SKOV3 and with Tov-21-G was “inactive” each time. Further, the Potency entry in the experiment on Tov112D was “inactive”.

In the case of `O=c1n(Cl)c(=O)n(Cl)c(=O)n1Cl`, the Potency entry in the experiment with Hek293T, with JEG-3, in the experiment on OV90, with PA-1, in the experiment with SKOV3 and in the experiment with Tov-21-G was “inactive” each time. For the same compound, the Potency result with Tov112D was “inactive”. In addition, the activity, negative = cell killing is -0.787% in [1] (setting [2]) and 7.38% in experiment [1] (setting [3]).

As for `O=C(CBr)Nc1ccc(Cl)cc1C(=O)c1ccccc1F`, the Potency entry with Hek293T, in the experiment on JEG-3, in the experiment on OV90, with PA-1, in the experiment with SKOV3 and in the experiment on Tov-21-G was “inactive” throughout. Moreover, the Potency result in the experiment on Tov112D was “inactive”.

Turning to `CC(CC(C(N)=O)(c1ccccc1)c1ccccc1)N(C)C` (centres undefined), the Potency entry in the experiment with Hek293T, in the experiment on JEG-3, in the experiment with OV90, with PA-1, with SKOV3 and in the experiment with Tov-21-G was “inactive” each time. In the experiment with Tov112D, the Potency entry was “inactive”.

Regarding `COP(=O)(OC)OC=C(Cl)Cl`, the Potency entry in the experiment on Hek293T, in the experiment with JEG-3, with OV90, in the experiment with PA-1, in the experiment with SKOV3 and with Tov-21-G was “inactive” in each case. Further, the Potency result with Tov112D is “inactive”. The Potency in [1] (tumour line A) was 7.08 µM (active).

Consider `Nc1ccc(Cl)cc1C(=O)c1ccccc1F`, for which the Potency result in the experiment with Hek293T, in the experiment with JEG-3, in the experiment with OV90, with PA-1, in the experiment on SKOV3 and in the experiment with Tov-21-G was “inactive” each time. For the same compound, the Potency result in the experiment with Tov112D is “inactive”.

As for `CCC(=O)C(CCN(C)C)(c1ccccc1)c1ccccc1`, the Potency entry in the experiment with Hek293T, with JEG-3, with OV90, in the experiment on PA-1, in the experiment on SKOV3 and in the experiment with Tov-21-G was “inactive” in each case. Besides, the Potency entry in the experiment with Tov112D was “inactive”.

As for `C#C[C@]1(O)CC[C@H]2[C@@H]3CCC4=CC(=O)CCC4=C3C=C[C@@]21CC`, the Potency entry in the experiment with Hek293T, with JEG-3, in the experiment with OV90, in the experiment on PA-1, in the experiment with SKOV3 and with Tov-21-G was “inactive” in each case. For the same compound, the Potency entry with Tov112D is “inactive”. In addition, the activity, negative = cell killing in [1] (setting [2]) is -22.9%; in experiment [1] (setting [3]), -22%. Moreover, the Potency in experiment [1] (tumour line A) was 10 µM (active).

Turning to `C[N+]1(C)[C@@H]2CC[C@H]1CC(OC(=O)C(CO)c1ccccc1)C2` (some centres undefined), the Potency entry in the experiment on Hek293T, in the experiment with JEG-3, in the experiment with OV90, in the experiment on PA-1, in the experiment on SKOV3 and in the experiment on Tov-21-G was “inactive” throughout. Moreover, the Potency entry in the experiment with Tov112D and in the experiment on astro was “inactive” each time. Moreover, the activity, negative = cell killing in experiment [1] (setting [5]) was -14.5%; in [1] (setting [6]), -3.94%; in experiment [1] (setting [7]), -14.4%; in experiment [1] (setting [2]), -1.41%; in experiment [1] (setting [3]) it was -16.2%; in experiment [1] (at 46.1 µM (top of the series), tumour line C), -12.5%.

For `CNC(C)Cc1ccccc1OC` (centres undefined), the Potency result with Hek293T, with JEG-3, in the experiment with OV90, in the experiment on PA-1, in the experiment on SKOV3 and with Tov-21-G was “inactive” each time. Also, the Potency entry in the experiment with Tov112D and with astro was “inactive” in each case. In addition, the activity, negative = cell killing in experiment [1] (setting [2]) was -11.6%; in experiment [1] (setting [3]) it was -21%; in experiment [1] (setting [4]), -24.5%.

In the case of `CNC(C)Cc1ccc2c(c1)OCO2` (centres undefined), the Potency result with Hek293T, with JEG-3, with OV90, in the experiment with PA-1, in the experiment with SKOV3 and with Tov-21-G was “inactive” each time. Further, the Potency entry with Tov112D and in the experiment with astro was “inactive” each time. In addition, the values for the activity, negative = cell killing in [1] (setting [8]) and in experiment [1] (setting [9]) were 0.451% and -9%, respectively. Moreover, in experiment [1] (tumour line A), the Potency is 50.1 µM (active).

As for `CC(Cc1ccc2c(c1)OCO2)NO` (centres undefined), the Potency result in the experiment with Hek293T, in the experiment on JEG-3, in the experiment with OV90, in the experiment with PA-1, in the experiment with SKOV3 and with Tov-21-G was “inactive” each time. The Potency result with Tov112D and in the experiment on astro was “inactive” each time. Moreover, the activity, negative = cell killing in [1] (setting [8]) was -8.99%; in experiment [1] (setting [9]), -8.83%.

On to `CN(C)C(=O)Oc1cc(OC(=O)N(C)C)cc(C(O)CNC(C)(C)C)c1` (centres undefined), for which the Potency entry in the experiment on Hek293T, in the experiment on JEG-3, in the experiment on OV90, in the experiment on PA-1, with SKOV3 and with Tov-21-G was “inactive” throughout. The Potency result in the experiment with Tov112D and in the experiment on astro was “inactive” each time. The activity, negative = cell killing was -7.15% in experiment [1] (setting [5]), -0.819% in [1] (setting [6]) and -13.9% in experiment [1] (setting [7]).

In the case of `CC1=C2[C@H]3OC(=O)[C@@H](C)[C@@H]3CC[C@@]2(C)C=CC1=O`, the Potency entry with Hek293T, in the experiment with JEG-3, with OV90, with PA-1, in the experiment with SKOV3 and in the experiment with Tov-21-G was “inactive” throughout. Also, the Potency entry in the experiment with Tov112D and with astro was “inactive” each time. Further, the activity, negative = cell killing in experiment [1] (setting [2]) is -4.49%; in experiment [1] (setting [3]) it was -15.5%; in experiment [1] (setting [4]), -23.4%.
